5 molecules from PubChem BioAssay can be followed below.

Calls of active or inactive are those of the source. Unless noted, how the calls were made is not given here.

Assay [1] is described as follows: anti-His antibody binders, primary screen, artefact control for SMM control protein annotation, biochemical, small-molecule microarray, 635 nm fluorescence (AID 1128).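 Further: score merges feature fluorescence with signal-to-noise for each printed compound spot.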 The settings on record: anti-His Alexa647 antibody binding, higher = more signal.
Assay [2] relates to Human papillomavirus type 1a E7 protein (residues 1-88). As to the kind of experiment: HPV1a E7 small-molecule binders, primary screen, biochemical, small-molecule microarray, residues 1-88, 635 nm (AID 1129). The settings on record: small-molecule microarray binding, fluorescence 635 nm; higher = more signal.
Assay [3] concerns the target Focal adhesion kinase 1 (Homo sapiens) (UniProt Q05397). The assay is described as follows: small-molecule microarray binders of FAK, primary screen, biochemical, 635/667 nm fluorescence, BSA, DTT (AID 1130).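 Further: composite of spot emission at 667 nm and signal to noise over triplicate slides.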 The settings on record: PTK2 binding, 635 nm fluorescence, higher = more signal.
Assay [4] deals with Fibrinogen (Alexa647-labelled). The assay is described as follows: fibrinogen binders on compound microarrays, profiling panel, artefact control for SMM control-protein annotation, biochemical, small-molecule microarray, 635/667 nm fluorescence (AID 1131).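 Further: z-score merges 667 nm fluorescence with per-spot signal-to-noise over triplicate slides.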 The settings on record: fibrinogen-A647 binding fluorescence, higher = more signal.
Assay [5] deals with Follistatin (Homo sapiens) (UniProt P19883). The assay is described as follows: follistatin binders on small-molecule microarrays, primary screen, biochemical, small-molecule microarray, 635/667 nm fluorescence (AID 1132). The settings on record: FST binding, 635 nm fluorescence, higher = more signal.
Assay [6] addresses Fibroblast growth factor 2 (Homo sapiens) (UniProt P09038). As to the kind of experiment: FGF2 binders on small-molecule microarrays, primary screen, biochemical, small-molecule microarray, 635/667 nm fluorescence (AID 1133). The settings on record: small-molecule microarray binding, FGF2, fluorescence 635/667; higher = more signal.
Assay [7] can be described thus: mitochondrial membrane potential change in A549 cells, profiling panel, cell-based, JC-1 fluorescence, basal, 24 h, 100 nL (AID 1138).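 Further: A549 lung adenocarcinoma cells under basal conditions with no added stimulus; test concentration not given here.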 Conditions: higher = more signal.
For a further assay, the system named is Lefty1. The assay is described as follows: Lefty1 binders on small-molecule microarrays, primary screen, biochemical, small-molecule microarray, 635/667 nm fluorescence (AID 1139). Conditions: small-molecule microarray binding, fluorescence 635/667; higher = more signal.
Assay [8] concerns wheat germ agglutinin (Triticum aestivum), Alexa647-labelled. As to the kind of experiment: wheat germ agglutinin binders on compound microarrays, profiling panel, artefact control for SMM control-protein annotation, biochemical, small-molecule microarray, 635/667 nm fluorescence (AID 1140).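 Further: score merges 667 nm feature emission with signal to noise over triplicate slides.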 Conditions: WGA-A647 binding, 635 nm fluorescence, higher = more signal.
The target in assay [9] is Luciferin 4-monooxygenase (Photinus pyralis) (UniProt P08659). The assay is described as follows: firefly luciferase enzyme inhibitors, primary screen, biochemical, luminescence, purified enzyme, 2006 set (AID 1141).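 Further: cell-free assay with purified firefly luciferase at 100 ng per well in PBS; test concentration not given here.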 Conditions: SteadyGlo luminescence, 30 min, higher = more signal, called active from +8 up or from −8 down.
Assay [10] has as its system Wnt5a (protein binding on small-molecule microarray). The assay is described as follows: Wnt5a binders on small-molecule microarray, primary screen, biophysical, 635/667 nm fluorescence (AID 1142).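 Further: fluorescence read at 667 nm with signal to noise per printed feature.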 Conditions: 635 nm fluorescence, higher = more signal.
Assay [11] in a line: cell viability in Huh7 cells, primary screen, cytotoxicity control for HCV replication inhibitor project, CellTiter-Glo luminescence, basal, 48 h (AID 1143).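 Further: Huh7 hepatoma cells carrying a hepatitis C replication reporter with no stimulus; test concentration not given here.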 Conditions: Huh7 HCV replicon, higher = more signal, called active from +8 up or from −8 down. On the technique in general: Cellular ATP, detected with luciferase, serves as a proxy for viable cell number.
Assay [12] can be described thus: P. aeruginosa biofilm formation inhibitors, primary screen, PAO1 strain, BacTiter-Glo luminescence, LB-PBS (AID 1144). The settings on record: 12 h, higher = more signal.
A short description of assay [13]: CREB reporter modulators without forskolin, primary screen, cell-based, PC12, CRE-LacZ reporter, unstimulated (AID 1145). The settings on record: no forskolin, luminescence, 4.5 h, higher = more signal, called active from +8 up or from −8 down.
Assay [14] is described as follows: CREB reporter modulators under forskolin, primary screen, cell-based, PC12, CRE-LacZ reporter, forskolin-stimulated (AID 1146).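 Further: PC12 cells with 6xCRE LacZ reporter stimulated by forskolin 10 µM; beta-galactosidase reporter signal reflecting CREB driven transcription.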 The settings on record: luminescence, 4.5 h, higher = more signal, called active from +8 up or from −8 down.
For assay [15], the target named is Streptavidin (Streptomyces avidinii) (UniProt P22629). As to the kind of experiment: streptavidin binders on small-molecule microarray, primary screen, artefact control for SMM compound annotation, biophysical, 635/667 nm fluorescence (AID 1147).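 Further: signal reflects streptavidin binding to arrayed compounds as a control protein.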 The settings on record: streptavidin binding, higher = more signal.
The nature of assay [16]: small-molecule binders of probe aInhba, primary screen, biochemical, small-molecule microarray, 635/667 nm fluorescence (AID 1148).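 Further: score merges 667nm spot fluorescence with signal-to-noise for antibody binding to printed compounds.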 Conditions: higher = more signal.
In assay [17] the target is Torsin-1A (Homo sapiens) (UniProt O14656). The assay is described as follows: torsin A binders from cell lysate, primary screen, small-molecule microarray, wild-type, 635/667 nm (AID 1149). The settings on record: COS7 hTOR1A-WT lysate, 635 nm fluorescence, higher = more signal.
Assay [18] shares this target. The assay is described as follows: small-molecule binders of mutant TOR1A in lysate, primary screen, cell lysate, small-molecule microarray, COS7 lysate, 635/667 nm fluorescence (AID 1150).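 Further: score pools 667 nm emission and signal to noise measuring lysate protein binding.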 Conditions: COS7 hTOR1A mutant lysate, 635 nm fluorescence, higher = more signal.
For assay [19], the system named is Sonic hedgehog protein (Shh). As to the kind of experiment: small-molecule binders of Shh protein, primary screen, biochemical, small-molecule microarray, 635/667 nm fluorescence (AID 1151).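 Further: Shh protein binding to compounds spotted on small-molecule microarray slides; score combines spot fluorescence intensity with signal-to-noise across triplicate slides.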 Conditions: small-molecule microarray binding, 635 nm fluorescence; higher = more signal.

Torsin-1A (Homo sapiens), sequence (O14656 whole entry, looked up): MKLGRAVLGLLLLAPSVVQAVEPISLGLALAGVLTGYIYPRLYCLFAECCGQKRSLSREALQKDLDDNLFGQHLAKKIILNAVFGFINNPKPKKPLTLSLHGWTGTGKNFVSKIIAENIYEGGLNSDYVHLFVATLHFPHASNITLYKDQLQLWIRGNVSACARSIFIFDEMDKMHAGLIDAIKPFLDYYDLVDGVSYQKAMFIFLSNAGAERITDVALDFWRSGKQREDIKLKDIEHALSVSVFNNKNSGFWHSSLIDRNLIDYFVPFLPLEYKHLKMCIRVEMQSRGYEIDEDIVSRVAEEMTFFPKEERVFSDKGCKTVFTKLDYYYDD
Focal adhesion kinase 1 (Homo sapiens), sequence (Q05397 whole entry, looked up): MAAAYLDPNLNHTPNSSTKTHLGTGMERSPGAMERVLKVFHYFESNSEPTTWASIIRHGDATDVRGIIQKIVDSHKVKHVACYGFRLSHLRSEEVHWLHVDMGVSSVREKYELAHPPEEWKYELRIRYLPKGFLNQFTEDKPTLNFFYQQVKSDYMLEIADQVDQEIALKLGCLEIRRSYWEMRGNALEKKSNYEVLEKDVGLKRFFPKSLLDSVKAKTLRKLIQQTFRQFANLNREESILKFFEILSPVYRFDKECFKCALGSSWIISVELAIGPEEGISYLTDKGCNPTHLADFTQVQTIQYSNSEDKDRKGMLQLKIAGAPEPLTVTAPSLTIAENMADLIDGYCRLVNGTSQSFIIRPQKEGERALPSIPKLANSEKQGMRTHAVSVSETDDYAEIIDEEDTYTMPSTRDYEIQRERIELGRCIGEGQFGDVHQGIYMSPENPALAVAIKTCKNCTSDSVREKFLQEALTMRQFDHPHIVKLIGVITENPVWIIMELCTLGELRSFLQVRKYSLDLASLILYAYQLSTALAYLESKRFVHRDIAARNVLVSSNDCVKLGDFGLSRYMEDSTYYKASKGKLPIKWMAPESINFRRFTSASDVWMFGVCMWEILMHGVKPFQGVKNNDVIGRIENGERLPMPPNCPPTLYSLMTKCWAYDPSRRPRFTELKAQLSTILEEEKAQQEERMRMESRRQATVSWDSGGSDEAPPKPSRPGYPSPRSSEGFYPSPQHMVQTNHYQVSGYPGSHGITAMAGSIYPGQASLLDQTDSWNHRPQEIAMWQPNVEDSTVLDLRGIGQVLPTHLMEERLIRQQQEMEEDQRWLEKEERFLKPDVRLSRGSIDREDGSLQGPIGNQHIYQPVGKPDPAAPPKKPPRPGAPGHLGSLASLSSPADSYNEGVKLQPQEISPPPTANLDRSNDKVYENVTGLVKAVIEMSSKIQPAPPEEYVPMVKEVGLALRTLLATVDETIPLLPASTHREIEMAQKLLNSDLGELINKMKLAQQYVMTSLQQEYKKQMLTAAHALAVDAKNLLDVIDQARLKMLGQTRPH
Fibroblast growth factor 2 (Homo sapiens), sequence (P09038 whole entry, looked up): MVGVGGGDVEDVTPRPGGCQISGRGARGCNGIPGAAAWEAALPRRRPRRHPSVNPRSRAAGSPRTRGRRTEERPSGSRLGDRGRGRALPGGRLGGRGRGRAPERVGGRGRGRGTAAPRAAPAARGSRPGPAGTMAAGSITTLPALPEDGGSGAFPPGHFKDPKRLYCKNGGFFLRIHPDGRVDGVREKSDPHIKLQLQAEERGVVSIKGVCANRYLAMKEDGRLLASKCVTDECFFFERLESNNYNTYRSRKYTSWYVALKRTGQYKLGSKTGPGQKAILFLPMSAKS
Follistatin (Homo sapiens), sequence (P19883 whole entry, looked up): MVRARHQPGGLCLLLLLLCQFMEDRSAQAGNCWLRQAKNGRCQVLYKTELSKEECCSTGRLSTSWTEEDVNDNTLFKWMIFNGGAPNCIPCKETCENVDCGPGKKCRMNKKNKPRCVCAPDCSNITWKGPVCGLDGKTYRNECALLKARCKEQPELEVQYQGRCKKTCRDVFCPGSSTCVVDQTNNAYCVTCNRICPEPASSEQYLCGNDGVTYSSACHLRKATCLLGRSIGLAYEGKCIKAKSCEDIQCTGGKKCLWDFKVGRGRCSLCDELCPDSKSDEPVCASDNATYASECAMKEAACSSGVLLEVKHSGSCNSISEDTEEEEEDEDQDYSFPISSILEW
Streptavidin (Streptomyces avidinii), sequence (P22629 whole entry, looked up): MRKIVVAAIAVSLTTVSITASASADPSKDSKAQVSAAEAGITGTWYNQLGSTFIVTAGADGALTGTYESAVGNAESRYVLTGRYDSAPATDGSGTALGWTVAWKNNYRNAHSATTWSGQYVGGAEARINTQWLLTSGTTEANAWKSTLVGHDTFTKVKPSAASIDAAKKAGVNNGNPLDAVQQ
Luciferin 4-monooxygenase (Photinus pyralis), sequence (P08659 whole entry, looked up): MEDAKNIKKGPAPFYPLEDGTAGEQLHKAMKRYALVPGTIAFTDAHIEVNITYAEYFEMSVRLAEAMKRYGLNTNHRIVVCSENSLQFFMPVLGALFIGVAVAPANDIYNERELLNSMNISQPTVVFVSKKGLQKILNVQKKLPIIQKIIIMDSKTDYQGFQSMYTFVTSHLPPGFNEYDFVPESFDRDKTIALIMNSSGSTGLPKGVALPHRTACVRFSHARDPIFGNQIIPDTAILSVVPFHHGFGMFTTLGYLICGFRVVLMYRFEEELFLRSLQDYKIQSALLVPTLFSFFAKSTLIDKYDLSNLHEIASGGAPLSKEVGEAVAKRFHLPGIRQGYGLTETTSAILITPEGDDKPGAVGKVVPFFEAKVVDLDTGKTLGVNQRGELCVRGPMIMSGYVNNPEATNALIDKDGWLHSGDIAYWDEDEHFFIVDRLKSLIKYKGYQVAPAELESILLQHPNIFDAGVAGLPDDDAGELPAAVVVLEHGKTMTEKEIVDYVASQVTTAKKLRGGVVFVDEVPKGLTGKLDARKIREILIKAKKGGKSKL

As for `CCOC(=O)[C@H](Cc1ccccc1)NC(=O)CCC1CC(OC(=O)NCc2ccc3c(c2)OCO3)CC2(CCCC(COC(=O)NCCC(C)C)O2)O1` (stereo not given in full), the composite z-score in [1] is 0.408; in [2], 0.57; in assay [3] it was 0.234; in assay [4], 0.894; in [5], 0.443; in [6] it was 1.06. The composite z-score in the assay with Lefty1 worked out at 0.722; in assay [8], 0.531; in assay [10] it was 0.403; in assay [15], 0.789; in [16], 0.0471; with Torsin-1A (Homo sapiens) [17], 0.399. Further, the composite z-score with Torsin-1A (Homo sapiens) [18] was determined as 0.418; in [19], 1.74. In addition, the z-score in [7] is -0.549; in assay [9], 0.906 (inactive); in assay [11], -1.05 (inactive); in assay [12] it was -0.749 (inactive); in [13] it was -0.254 (inactive); in [14] it was 0.0924 (inactive).

In the case of `CCOC(=O)[C@H](CC(C)C)NC(=O)CCC1CC(OC(=O)NCCc2ccc(F)cc2)CC2(CCCC(COC(=O)NCC3CCCCC3)O2)O1` (stereo not given in full), the composite z-score in assay [1] is 0.183; in [2], 0.579; in assay [3], -0.124; in [4] it was 0.623; in [5], 0.51; in assay [6], 0.631. In addition, the composite z-score was 0.803 with Lefty1; 0.676 in assay [8]; 0.0548 in assay [10]; 1.42 in assay [15]; -0.148 in [16]; -0.0001 in the assay with Torsin-1A (Homo sapiens) [17]. In addition, the figures for the composite z-score (with Torsin-1A (Homo sapiens) [18]; in [19]) were 0.915 and 0.648, respectively. Besides, the z-score in assay [7] is -0.506; in assay [9], 0.997 (inactive); in assay [11] it was 0.791 (inactive); in [12] it was 0.239 (inactive); in assay [13], 0.381 (inactive); in [14], 0.868 (inactive).

Regarding `O=C1[C@H]2[C@H]3[C@H](O)[C@H](O)CC(=NOC[C@@H](O)COCc4ccco4)[C@H]3CC[C@H]2C(=O)N1Cc1ccccc1`, the composite z-score in assay [1] is -0.267; in assay [2] it was -0.429; in assay [3], -0.326; in assay [4], -1.55; in assay [5] it was 0.691; in [6], 0.633. Besides, the composite z-score in the assay on Lefty1 is 0.496; in assay [8], -0.438; in assay [10] it was -0.0661; in assay [15], -0.68; in assay [16], -0.182; in the assay with Torsin-1A (Homo sapiens) [17], 0.246. In addition, the composite z-score came to 0.462 in the assay with Torsin-1A (Homo sapiens) [18] and 1.38 in assay [19]. The z-score in assay [7] was -0.287; in [9], 0.737 (inactive); in assay [11], -0.734 (inactive); in [12], 0.448 (inactive); in assay [13] it was -0.474 (inactive); in assay [14] it was 0.479 (inactive).

With `C#CCCCON=C1C[C@@H](O)[C@@H](O)[C@@H]2[C@@H]3C(=O)N(c4ccc(F)cc4F)C(=O)[C@@H]3CC[C@@H]12`, the composite z-score was -0.0071 in [1]; 0.111 in assay [2]; 0.131 in assay [3]; 0.265 in assay [4]; 0.141 in [5]; 0.474 in assay [6]. For the same molecule, the composite z-score in the assay on Lefty1 was 0.322; in assay [8], 0.238; in assay [10], 0.09; in assay [15] it was -0.091; in assay [16], -0.213; with Torsin-1A (Homo sapiens) [17], 0.061. Further, the composite z-score with Torsin-1A (Homo sapiens) [18] came out at 0.0576; in assay [19], 0.351. In addition, the z-score in assay [7] was -0.633; in assay [9] it was 1.04 (inactive); in [11] it was -0.459 (inactive); in [12], 0.589 (inactive); in assay [13], -0.564 (inactive); in assay [14], -0.392 (inactive).

For the molecule `CCc1cc2c(nc1CC)CCN(CCC(C)=NO[C@@H](C)c1cn([C@H](CO)Cc3ccccc3)nn1)C2`, the composite z-score is 1.62 in assay [1]; -0.452 in assay [2]; -0.0908 in assay [3]; 0.996 in assay [4]; 0.595 in [5]; 0.0391 in assay [6]. The composite z-score was 0.529 in the assay with Lefty1; 0.307 in assay [8]; -0.144 in assay [10]; 0.453 in [15]; -0.0087 in assay [16]; 1.1 with Torsin-1A (Homo sapiens) [17]. For the same molecule, the composite z-score with Torsin-1A (Homo sapiens) [18] came out at 0.216; in [19], 0.961. Moreover, the z-score was 2.07 in [7]; -0.896 (inactive) in assay [9]; -0.519 (inactive) in assay [11]; 0.434 (inactive) in assay [12]; -0.892 (inactive) in assay [13]; -1.03 (inactive) in assay [14].
